# From PubChem BioAssay AID1868 (National Center for Advancing Translational Sciences (NCATS), 2009)
# Out of some 270,000 compounds screened, about 20 (0.007%) were called active. Calls come from the whole dose curve; as a rule, active = well fitted inhibition curve with a large enough effect; inconclusive = small, poorly fitted or top-dose-only effect, or effect the other way; inactive = flat fitted curve, though single readings scatter. Not all results are given here.
# Target: Galactokinase (Homo sapiens) (UniProt P51570)
# Assay: qHTS Assay for Inhibitors of Human Galactokinase (GALK)
# Settings: Purified GALK, Kinase-Glo residual ATP luminescence; series mostly up to 57.5 µM; activity change, negative = inhibition: at the top concentration
# Excerpt: NIH Molecular Libraries Probe Production Centers Network [MLPCN] NIH Chemical Genomics Center [NCGC] MLPCN Grant: R03 MH085689-01 Assay Submitter (PI): Kent Lai (University of Utah School of Medicine, 50 N Mario Capecchi Drive, Salt Lake City, UT 84132) NCGC Assay Overview: Inherited deficiency of galactose-1-phosphate uridyltransferase (GALT) can result in a potentially lethal disorder called Classic Galactosemia (OMIM 230400). Several lines of evidence indicate that an elevated level of galactose-1-phosphate (gal-1-p), the product of galactokinase (GALK), is a major, if not sole, pathogenic mechanism in patients with classic galactosemia. Therefore, finding inhibitors of GALK is a potential novel therapy for this inherent metabolic disease and is the long term goal of this project. GALK (provided by the assay submitter) was assayed using ATP and D-(+)-Galactose (Sigma-Aldrich cat# G0750) as substrates. Promega Kinase-Glo Plus (cat# V3774) technology was used to detect the residual ATP following kinetic reaction. Briefly, the Kinase-Glo Plus contains Ultra-Glo [2] luciferase and D-luciferin which generates a bioluminescence signal from the remaining ATP.
# NCGC Assay Protocol Summary: Three uL/well of ATP-buffer solution (35 uM ATP, 20mM HEPES pH8.0, 5 mM MgCl2, 60 mM NaCl, 1 mM DTT, 0.01% BSA final concentration) was dispensed into 1536-well, assay plates (Greiner, solid white medium-binding plates) with Aurora Discovery BioRAPTR Flying Reagent Dispenser (FRD; Beckton-Dickenson). Compound solution (23 nL) was transferred to the assay plate using the Kalypsys 1536-pin tool. One uL/well GALK-galactose solution (5 nM GALK, 100 uM galactose, 20 mM HEPES pH8.0, 5 mM MgCl2, 60 mM NaCl, 1 mM DTT, 0.01% BSA final concentration) was then added using the FRD yielding a total kinase reaction volume of 4 uL/ well. After 1 hour of room temperature incubation, 4 uL Kinase-Glo Plus reagent was added for a final assay volume of 8 uL/ well. Luminescence was detected with the ViewLux plate reader (Perkin Elmer, Waltham, MA) after 10 min incubation using a 1 sec exposure time and 2x binning.
# % is set by controls: 0 for no effect and ±100 for the full control effect.
# Sequence of Galactokinase (Homo sapiens) (P51570 whole entry, looked up): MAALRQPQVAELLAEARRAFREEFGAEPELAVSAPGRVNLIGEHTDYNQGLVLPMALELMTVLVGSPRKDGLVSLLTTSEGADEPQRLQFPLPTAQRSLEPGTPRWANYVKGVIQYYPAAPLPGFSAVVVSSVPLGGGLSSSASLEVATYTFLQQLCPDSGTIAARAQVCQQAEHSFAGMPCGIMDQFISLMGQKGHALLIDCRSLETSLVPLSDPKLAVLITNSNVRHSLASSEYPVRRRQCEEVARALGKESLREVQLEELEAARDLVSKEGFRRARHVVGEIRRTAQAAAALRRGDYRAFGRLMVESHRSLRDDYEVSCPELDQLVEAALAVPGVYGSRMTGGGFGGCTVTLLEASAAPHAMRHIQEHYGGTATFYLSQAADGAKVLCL
row,Compound,"activity change, negative = inhibition"
1,Brc1ccccc1CN1CCC(Cc2ccccc2)CC1,-0.837% (inactive)
2,CC1CCN(C2=NC(=O)/C(=C/c3ccc(O)cc3)S2)CC1,-3.46% (inactive)
3,CC1(C)Cc2c(sc(NC(=O)C(=O)N3CCOCC3)c2C#N)CO1,-2.42% (inactive)
4,COc1cc(Cl)ccc1OCc1cc(C(=O)N2CC[C@@H]3CCCC[C@H]3C2)no1,3.62% (inactive)
5,CCOc1ccc(CN2CCNC(=O)C2CC(=O)NCCCC2CCCC2)cc1 (stereo unspecified),-3.91% (inactive)
6,CCOc1ccc(S(=O)(=O)N2CCCC(C(=O)N3CCC(C(N)=O)CC3)C2)cc1Cl (stereo unspecified),6.26% (inactive)
7,C=CCOc1ccc(/C=C/C(=O)OCC(=O)NC2CCCCCC2)cc1,0.149% (inactive)
8,CN(c1ccccc1)S(=O)(=O)c1ccc(NC(=O)COc2ccccc2)cc1,-2.58% (inactive)
9,Oc1cccc(/C=N/Nc2ccc(Cl)nn2)c1O,3.86% (inactive)
10,O=C(NCCNc1ccc([N+](=O)[O-])cc1Cl)c1ccccc1F,2.76% (inactive)
11,COc1ccc(S(=O)(=O)/N=C2\C=C(NS(=O)(=O)c3ccccc3)C(=O)c3ccccc32)cc1,2.13% (inactive)
12,Cn1c(Nc2cccc(Cl)c2)nc2ccccc21,3.7% (inactive)
13,CCn1c(=O)c(C(=O)NCc2ccc3c(c2)OCO3)c(O)c2ccccc21,-0.778% (inactive)
14,O=C(Nc1ccc(Cl)c(Cl)c1)c1ccccc1NC(=O)C1CC=CCC1C(=O)O (stereo unspecified),-1.72% (inactive)
15,Cc1cccc(N2CCN(C(=O)CCS(=O)(=O)c3ccc4c(c3)NC(=O)C(C)S4)CC2)c1C (stereo unspecified),-0.901% (inactive)
16,CC(C)(C)NC(=O)C(c1ccc(Cl)cc1)N(CCO)C(=O)c1snc(C(N)=O)c1N (stereo unspecified),9.43% (inactive)
17,O=C(CN1CCCC1)Nc1sc2c(c1C(=O)Nc1ccccc1)CCCC2,0.0885% (inactive)
18,O=C(N/N=C/c1cccc(OCc2ccccc2)c1)c1ccc(Br)o1,4.11% (inactive)
19,Cc1cc(C)n(CC(O)COc2ccc(C(C)(C)C)cc2)n1 (stereo unspecified),6.25% (inactive)

row,Compound,"activity change, negative = inhibition"
1,COc1ccc(Oc2cn[nH]c2-c2ccc(OC)cc2O)cc1,6.03% (inactive)
2,CSc1nnc(NC(=O)c2nc(S(=O)(=O)Cc3ccc(C)cc3)ncc2Cl)s1,-8.93% (inactive)
3,Cc1cc(N=Nc2ccc3ccccc3c2)ccc1O,-2.63% (inactive)
4,Cc1ccc(-c2nc(-c3ccncc3)no2)c(C)c1,0% (inactive)
5,CCCNC(=O)CCn1nc(-c2ccccc2)c2ccccc2c1=O,0.567% (inactive)
6,COc1ccc(C(=O)/C=C/c2cccnc2)c(OC)c1,0.185% (inactive)
7,COc1ccc(S(=O)(=O)N2CCN(C(=O)N(C)C)C2C)cc1 (stereo unspecified),-1.94% (inactive)
8,CN(C)S(=O)(=O)N1CCC(Oc2cccc(C(=O)NCCCC3CCCC3)c2)CC1,-10.2% (inactive)
9,O=C(Nc1ccccc1)c1ccc2c(c1)OCCCO2,3.05% (inactive)
10,Cc1[nH]n(C(N)=S)c(=O)c1N=Nc1ccc(Cl)cc1Cl,4.38% (inactive)
11,O=C(NC(=S)Nc1ccc(Cl)cc1Cl)C1CC1,2.25% (inactive)
12,COc1cccc(CNc2ncc(-c3ccccc3)n2C)c1,-6.73% (inactive)
13,CCOc1ccccc1/C=N/Nc1nc2ccccc2o1,-3.29% (inactive)
14,COc1ccc(CNc2cc(C)cc(C)c2)cc1OC,3.43% (inactive)
15,Cc1ccc(NC(=O)Nc2cccnc2)cc1,4.12% (inactive)
16,COc1ccc2cc(C(=O)C3CCCN(C(=O)c4sc(C)nc4C)C3)ccc2c1 (stereo unspecified),7.03% (inactive)
17,CC(C)(C)C(=O)Nc1ccc(-c2cn3cccnc3n2)cc1,-0.896% (inactive)
18,CC1(C(=O)N/N=C/c2cc3c(cc2Br)OCO3)CC1(Br)Br (stereo unspecified),-6.75% (inactive)
19,c1ccc(Cc2ccc(OCCn3ccnc3)cc2)cc1,2.93% (inactive)

row,Compound,"activity change, negative = inhibition"
1,CNS(=O)(=O)c1ccc(NC(=O)Nc2ccc3c(c2)OCO3)cc1,2.4% (inactive)
2,CC(=O)N(C)c1ccc(NC(=O)Nc2cccc3ccccc23)cc1,4.09% (inactive)
3,Cc1nonc1NC(=O)c1oc2ccccc2c1C,4.67% (inactive)
4,O=C(NCCCN1CCOCC1)c1ccc2c(c1)N(Cc1cccc(F)c1)C(=O)c1ccccc1S2,-2.22% (inactive)
5,CSc1ccccc1OCc1cc(C(=O)N2C[C@H]3CC[C@H]2C3)no1,-3.8% (inactive)
6,O=C(CNC(=O)Cc1ccccc1)N=Nc1c(O)[nH]c2ccc(Br)cc12,-8.43% (inactive)
7,O=C(O)Cc1ccc(NC(=O)Nc2cccc3ccccc23)cc1,0.889% (inactive)
8,COc1ccc(C(=O)NC2=NCCS2)c(OC)c1,-5.52% (inactive)
9,CCCOC1CCCN(C(=O)c2cc(COc3cncc(Cl)c3)on2)C1 (stereo unspecified),1.7% (inactive)
10,CCc1ccc(C(=O)NC(=S)Nc2ccccc2N2CCOCC2)cc1,-4.65% (inactive)
11,Nc1cc(N)nc(SCc2cccc(F)c2)n1,-1.43% (inactive)
12,Cc1ccc(NS(=O)(=O)c2ccc3c(c2)n(C)c(=O)c(=O)n3C)c(C)c1,-0.414% (inactive)
13,COc1ccc(N(Cc2ccc(N(C)C)cc2)C(=O)c2ccc(S(C)(=O)=O)cc2)cc1,-2.56% (inactive)
14,CCCCC(=O)Nc1ccccc1N1CCN(c2ccc(F)cc2)CC1,-6.49% (inactive)
15,CC(=O)Nc1ccc(NC(=O)C2CCCN2S(=O)(=O)c2cccc(C(F)(F)F)c2)cc1 (stereo unspecified),1.26% (inactive)
16,COc1ccc(-c2noc(CCCC(=O)NC3CCCC3)n2)cc1OC,1.8% (inactive)
17,O=C(/C=C/c1ccco1)NC(=S)Nc1ccccc1Br,5.8% (inactive)
18,COc1ccc(CCNC(=O)C2CCCN(S(=O)(=O)c3ccc(OC)cc3)C2)cc1 (stereo unspecified),10.8% (inactive)
